Test results as given in PubChem BioAssay (NCI).
The panel holds about 83,000 compounds, 20% with a hit somewhere; the sample as a whole holds those more often.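 Assay: single dose, 48 h. Readout: percent growth (0 = no net growth; negative = cell death). Active: <10.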 Unmarked numbers belong to inactive results. Calls of active or inactive are those of the source.

Experiments:
Assay in all cases: NCI-60 one-dose screen, 48 h (100 = growth as untreated, 0 = no growth, -100 = all killed)
Details in all cases: 10 µM unless noted
SK-MEL-2 melanoma = tested on: SK-MEL-2 melanoma
EKVX NSCLC = tested on: EKVX NSCLC
SN12C renal = tested on: SN12C renal
UO-31 renal = tested on: UO-31 renal
TK-10 renal = tested on: TK-10 renal
ACHN renal = tested on: ACHN renal
CAKI-1 renal = tested on: CAKI-1 renal
A498 renal = tested on: A498 renal
CCRF-CEM leukemia = tested on: CCRF-CEM leukemia
MOLT-4 leukemia = tested on: MOLT-4 leukemia

Structure (SMILES)	growth (SK-MEL-2 melanoma)	growth (EKVX NSCLC)	growth (SN12C renal)	growth (UO-31 renal)	growth (TK-10 renal)	growth (ACHN renal)	growth (CAKI-1 renal)	growth (A498 renal)	growth (CCRF-CEM leukemia)	growth (MOLT-4 leukemia)
COc1cnc2c(c1)C(=O)c1c-2n(CCCCl)c(=O)c2ccncc12	102%	79.1%	70.4%	41.4%	87.3%	37.3%	35.7%	73.2%	34.6%	26.2%
Cc1nc2c(=O)nc3s/c(=C\c4ccco4)c(=O)n3c2nc1C	109%	91.8%	97.8%	73.1%	92.9%	99.2%	88.4%	50.9%	108%	106%
O=S(=O)(NCCCNc1nccc(-c2c(-c3cccc(F)c3)nc3occn23)n1)c1ccc(F)cc1	55.5%	54.3%	51.2%	31.4%	56.7%	46%	37.1%	45.7%	31.9%	8.3% (active)
O=C(NNC(=O)c1nc2cc(F)ccc2n2cccc12)c1cnccn1	67.1%	29.2%	40.2%	33.3%	62.7%	26%	27.9%	19.9%	17.1%	15%
Cn1c2c(c3ccc(Cl)c(Cl)c31)C(C#N)C(C)(C)NC2=O (stereo not given)	45.2%	84.9%	93.6%	110%	82.3%	80.1%	63.4%	-14.9% (active)	87.9%	59.4%
CCC1S/C(=N\N=C(\C)c2cc3cc(Cl)ccc3o2)N(c2ccccc2)C1=O (stereo not given)	299%	102%	118%	145%	88%	103%	60.1%	22.2%	-53.2% (active)	36.4%
COC(=O)N1CC(Oc2ccccn2)C2CC1c1ccccc1O2 (stereo not given)	116%	104%	93%	88.6%	98.2%	95.7%	93.3%	83.4%	87.8%	94.5%
COc1ccc(-c2nc(-c3cn(C)c4ncccc34)cs2)cc1	1.08% [100 µM] (active)	-26.4% [100 µM] (active)	14.1% [100 µM]	14.4% [100 µM]	-21.3% [100 µM] (active)	8.63% [100 µM] (active)	0.0611% [100 µM] (active)	24.1% [100 µM]	2.08% [100 µM] (active)	2.81% [100 µM] (active)
CN(CCC(=O)c1ccccc1)CCC(=O)c1ccccc1	91%	103%	82.5%	77.1%	88.8%	107%	90.7%	78.9%	80.6%	94.5%
O=C1Nc2ccccc2/C1=C\c1c[nH]c2ccc(Br)cc12	66.8%	79.5%	84.9%	46%	75.3%	53.6%	55%	108%	66.1%	62.1%
Cc1c2ccncc2c(C)c2c1c1cc(CO)ccc1n2C	-7.55% (active)	1.54% (active)	6.64% (active)	3.77% (active)	-21.4% (active)	0.85% (active)	8.35% (active)	-81.7% (active)	8.76% (active)	6.68% (active)
NC(=O)c1c(NC(=O)c2cccs2)sc2c1CCC(=O)C2	81.6%	69.6%	44.9%	28.8%	59.8%	22%	-1.29% (active)	95%	8.75% (active)	13.6%
FC(F)(F)c1ccc(Cn2cc(CSc3nc4ccccc4s3)nn2)cc1	95.6%	99.5%	99.9%	78.7%	97.6%	101%	84.3%	86%	91%	98.1%
O=C1/C=C/[C@@H](O)[C@@H]2C[C@@H](O)C[C@H]2/C=C/CCC[C@H](CCO)O1	-20.3% (active)	9.95% (active)	10.5%	18.1%	-30.4% (active)	5.87% (active)	1.05% (active)	-33.3% (active)	18.8%	15.1%
O=C(CCCCCCN1CC(=O)N2[C@H](c3ccc(Cl)cc3)c3[nH]c4ccccc4c3C[C@@H]2C1=O)NO	66.1%	65.7%	63.1%	57.9%	55.8%	84.4%	65.2%	78.9%	25.7%	4.87% (active)
CC1(C)CC[C@]2(CO)CC[C@]3(C)[C@H](CC[C@@H]4[C@@]5(C)CCCNC(C)(C)[C@@H]5CC[C@]43C)[C@H]2[C@H]1O	102%	95.2%	86.2%	72.6%	86.5%	101%	95.3%	93.4%	61.2%	54.1%
COc1cc(NC(=O)c2cncnc2Nc2ccc3c(ccn3Cc3ccccn3)c2)cc(OC)c1	45%	68.4%	56.2%	46%	73.3%	66.5%	44.2%	-12.5% (active)	22.3%	24.9%
Cc1ccc(S(=O)(=O)OCCCOS(=O)(=O)c2ccc(C)cc2)cc1	101%	99.7%	98.1%	71.3%	109%	96%	68.3%	106%	79.1%	62.5%
CCCCNc1nnc2n(Cc3ccccc3)c(=O)c3c4c(sc3n12)CCCC4	41.6%	60.8%	46%	34.2%	59.3%	40.8%	42.6%	45.4%	59.2%	10.4%
O=C(/C=C/c1ccccc1)c1ccc(Nc2nc(Nc3ccc(F)cc3)nc(Nc3ccc(Cl)cc3)n2)cc1	92%	79.2%	99.6%	82%	106%	93.1%	87.4%	94.5%	26.3%	83.6%
Cc1cccc2c1C[C@@]1(C2=O)C(c2ccc(C(C)(C)C)cc2)=NOS1=O (stereo not given in full)	93.1%	79.2%	92.3%	77.1%	158%	108%	94.2%	77.1%	83.6%	80.1%
CN1CCN(CCCOc2cccc3nc(Nc4ccc(F)c(F)c4)ccc23)CC1	-49.7% (active)	34%	24.4%	-54.3% (active)	-4.13% (active)	-31.4% (active)	-29.1% (active)	33.6%	-26.9% (active)	-38.4% (active)
COc1ccc(C(=O)/C=C/c2ccc(N3CCCCC3)cc2)cc1OC	103%	92.8%	90.5%	73.4%	110%	100%	90.4%	87.2%	81.5%	88.7%
C=C(C)[C@@H]1CC[C@]2(C(N)=O)CC[C@]3(C)[C@H](CC[C@@H]4[C@@]5(C)CC[C@H](OCCC#N)C(C)(C)[C@@H]5CC[C@]43C)[C@@H]12	92.5%	90.4%	78.5%	75.8%	117%	74.1%	64.5%	116%	78.9%	70%
Clc1ccccc1-c1cnn2cc(-c3ccccc3)cnc12	101%	83.3%	79.5%	84.6%	89.1%	74.1%	81.4%	72%	89.2%	83.7%
COc1cccc(-c2cc(-c3cccc(Cl)c3)c(C#N)c(=O)[nH]2)c1	60.8%	90.4%	85.2%	71.5%	95.9%	94.2%	64.9%	45.8%	28.2%	64.8%
